In the library only some 10% were active in any assay of this set; here they are far more common.
G9a inh = G9a (human) methyltransferase inhibition | Q96KQ7 | hit rate 8.8% among 350,000 | G9a H3K9 monomethylation, AlphaScreen, 2 h | Potency, µM (top dose mostly 102 µM), most hits filed as inhibitors; further: nearly all actives have a fitted effect of over 75% in size
Target sequence (Q96KQ7 913-1193 limits assumed): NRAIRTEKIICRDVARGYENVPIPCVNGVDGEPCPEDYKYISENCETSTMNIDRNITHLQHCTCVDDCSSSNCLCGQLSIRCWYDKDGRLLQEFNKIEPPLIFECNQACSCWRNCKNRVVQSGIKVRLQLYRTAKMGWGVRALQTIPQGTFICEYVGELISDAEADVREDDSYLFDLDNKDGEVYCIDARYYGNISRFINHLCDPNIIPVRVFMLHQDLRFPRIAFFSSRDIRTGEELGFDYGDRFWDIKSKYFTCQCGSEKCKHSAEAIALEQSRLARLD
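Chemiluminescent proximity detection of H3K9 monomethylation, read after 10 min bead incubation in the dark. Reaction: 20 nM G9a, 500 nM biotin-H3K9 peptide, 20 uM SAM cofactor, 2 h, room temperature, following 15 min enzyme-compound preincubation.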
BAZ2B block = blocks human BAZ2B. AlphaScreen BAZ2B-H3K14Ac peptide displacement. Potency, µM (highest dose often 114 µM), hits mostly inhibitors. hit rate 4.4% among 360,000; further: nearly all actives have a fitted effect of over 60% in size
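AlphaScreen luminescence quantifies BAZ2B engagement of H3K14Ac peptide; the protein and biotinylated peptide are both at 50 nM final, buffer PBS pH 7.4 with 0.01% Tween-20, all steps at room temperature.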
JMJD2A Tudor = inhibitors of human JMJD2A Tudor domain | O75164 | AlphaScreen JMJD2A-Tudor / H3K4me3 peptide binding | Potency, µM (titrated, usually from 114 µM), usual class: inhibitors | hit rate 4.4% among 390,000; further: nearly all actives have a fitted effect of over 50% in size
GLS inhibitor = blocks human kidney-isoform glutaminase activity | GLS enzymatic activity, qHTS titration | Potency, µM (series often up to 45.5 µM), actives largely listed as inhibitors | hit rate 0.21% among 410,000
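Assay buffer: 45 mM KH2PO4 pH 8.2, 0.02% Tween-20. hKGA acts on L-glutamine (1 mM solution added); product glutamate is reported by an oxidase/peroxidase Amplex Red coupling, with fluorescence taken at baseline and 30 min.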
HP1b binding inh = inhibitors of HP1-beta chromodomain binding to methylated histone tails | hit rate 0.56% among 390,000 | AlphaScreen HP1-beta / biotin-H3K9me3 peptide binding | P83916 | Potency, µM (titrated, usually from 114 µM), usual class: inhibitors | AID 540317; further: nearly all actives have a fitted effect of over 70% in size
Target sequence (P83916 whole entry, looked up): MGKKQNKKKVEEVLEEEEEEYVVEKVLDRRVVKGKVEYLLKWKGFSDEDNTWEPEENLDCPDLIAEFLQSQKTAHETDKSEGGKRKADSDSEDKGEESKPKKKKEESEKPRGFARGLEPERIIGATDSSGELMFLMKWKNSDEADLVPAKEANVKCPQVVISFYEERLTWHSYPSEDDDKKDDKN
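HP1-beta protein (50 nM final) preincubated 30 min at room temperature with biotinylated H3(1-18)K9me3 peptide (50 nM) in PBS pH 7.4, 0.01% Tween-20, then compound added for 30 min. AlphaScreen streptavidin donor/nickel chelate acceptor beads (10 ug/mL final), 30 min dark, luminescence read.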
Of the large screens only hits and unclear results are named; the others gave an inactive call. The call rests on the fitted dose curve; in most records, active means well fitted curve in the direction sought with a large enough effect; inconclusive means small, poorly fitted or top-dose-only effect, or another doubt; inactive means no such curve, though single readings can be large; an effect the other way counts as inactive or inconclusive.

Cc1c([N+](=O)[O-])cnc(Sc2ccccc2)c1[N+](=O)[O-]	JMJD2A Tudor 40µM, HP1b binding inh inconclusive (no result: G9a inh, BAZ2B block)
OC(CN1CCCC(C(F)(F)F)C1)c1ccccc1 (stereo unspecified)	none
Nc1nc(-c2cccs2)c(CC(=O)O)s1	G9a inh 40µM
CCC(=O)Nc1nnc(-c2ccc(Cl)s2)o1	none (no result: BAZ2B block)
Nc1nc(NC(=O)Cc2ccccc2)nn1-c1ccccc1	BAZ2B block 32µM, JMJD2A Tudor inconclusive
Cc1nc2cnc(N(C)C)nc2n(-c2ccccc2)c1=O	none (no result: BAZ2B block, JMJD2A Tudor, GLS inhibitor, HP1b binding inh)
CCN(CC)S(=O)(=O)c1ccc(N2CCCC2)c(NC(=O)c2ccc(N3CCCC3=O)cc2)c1	G9a inh 35.5µM
O=C1c2oc3ccc(Cl)cc3c(=O)c2C(c2cccc(Br)c2)N1CCO (stereo unspecified)	G9a inh 50.1µM
CCCCCCN1C=CC=C/C1=C\C=C(C#N)C#N	BAZ2B block 35µM, JMJD2A Tudor inconclusive
O=C(CC1(O)C(=O)N(CCc2ccccc2)c2ccc(Br)cc21)c1ccccc1O (stereo unspecified)	G9a inh inconclusive, BAZ2B block inconclusive, JMJD2A Tudor inconclusive
O=C(CN1C(=O)N/C(=C\c2ccccc2OCc2ccc(C(=O)O)cc2)C1=O)Nc1ccc(F)cc1	BAZ2B block 71µM, HP1b binding inh inconclusive
COCC(C)NCc1ccc(OC)c(Br)c1 (stereo unspecified)	G9a inh inconclusive, BAZ2B block 50µM, JMJD2A Tudor 18µM, HP1b binding inh inconclusive
C/C(=N\NC(=O)c1ccncc1)c1cccnc1	G9a inh inconclusive, BAZ2B block inconclusive
CC(C)N(C)CCOC(=O)C1COc2ccccc2O1 (stereo unspecified)	G9a inh inconclusive
Cc1ccc(S(=O)(=O)CC(=O)Nc2nc(C(C)(C)C)cs2)cc1	G9a inh 40µM
CC(=O)OC1CCC2(C)C(=CCC3C2CCC2(C)C(C(C)=O)CCC32)C1 (stereo unspecified)	none (no result: G9a inh, BAZ2B block, JMJD2A Tudor, HP1b binding inh)
CCN(CC)c1ccc(NC(=O)c2cccnc2)c(C)c1	G9a inh 31.6µM
Fc1cccc(Cl)c1/C=N/n1c(-c2cccnc2)n[nH]c1=S	G9a inh inconclusive, BAZ2B block inconclusive, JMJD2A Tudor 3.16µM
Cc1ccc(NC(=O)CC2OC(=O)c3ccccc32)cc1S(=O)(=O)N1CCCCCC1 (stereo unspecified)	G9a inh inconclusive
CC(C)C[C@@H]1NC(=O)[C@H](C(C)C)NC(=O)c2cc([N+](=O)[O-])cc(I)c2NCC[C@@H](C(N)=O)NC1=O	G9a inh 13µM, BAZ2B block 79µM
COc1cccc(-c2cc(C(F)(F)F)n3nc(C)c(-c4ccccc4)c3n2)c1	none
CCn1cc(C(=O)O)c(=O)c2cc(F)c(N3CCN(C(=S)NC(=O)c4ccccc4Br)CC3)cc21	BAZ2B block 70.8µM
NCC1CCC(N)C(O[C@@H]2C(O)[C@H](O[C@H]3OC(CO)C(O)C(N)C3O)[C@@H](N)C[C@H]2N)O1 (stereo partly specified)	none (no result: BAZ2B block, JMJD2A Tudor, HP1b binding inh)
C#CCOCCOCCOCCNc1nc(N2CCN(C(=O)Cn3cc(CC(C)O)nn3)CC2)nc(N2CCN(C(=O)[C@H](CCCCN)n3cc(CCC(=O)O)nn3)CC2)n1 (stereo partly specified)	G9a inh 50µM
Cc1ccc(-n2c(CCc3nc4ccccc4[nH]3)n[nH]c2=S)cc1	G9a inh inconclusive, JMJD2A Tudor 7.94µM
CCCCCCCCSc1nnc2[nH]c(=O)cc(N)n12	JMJD2A Tudor 11.2µM
CCCCCOc1ccc(/C=c2\sc3nc(=O)c(-c4ccccc4)nn3c2=O)cc1OC	none
O=C(O)CC(NS(=O)(=O)c1ccc(Br)cc1)c1ccco1 (stereo unspecified)	G9a inh 79µM
Cc1snc(S(=O)(=O)/C(C#N)=N/Nc2cccc(C(F)(F)F)c2)c1C#N	G9a inh 14µM, BAZ2B block inconclusive, JMJD2A Tudor 50µM
Cc1ccc2c(c1)[C@H]1[C@H](CO2)[C@H](c2ccccc2)[C@]2(C)C(=O)Nc3cc(F)ccc3C(=O)N12	none (no result: G9a inh, BAZ2B block)
C(=C\c1ccccc1)/C=N/N1CCN(c2ccccn2)CC1	G9a inh inconclusive, JMJD2A Tudor inconclusive
O=S(=O)(Nc1nc(-c2sccc2Cl)cs1)c1cc(Cl)ccc1Cl	G9a inh inconclusive, BAZ2B block 50.1µM, JMJD2A Tudor 50.1µM, HP1b binding inh inconclusive
COc1ccc(OC)c(-n2c(-c3ccc(S(C)(=O)=O)cc3)cc(C=O)c2C)c1	G9a inh inconclusive, BAZ2B block inconclusive
Cc1cc(C)c(NC(=O)C[C@H](CC(=O)O)c2cccc3ccccc23)c(C(=O)N2CCC3(CCCC3)CC2)c1	none (no result: BAZ2B block, JMJD2A Tudor, HP1b binding inh)
CCN(CC)c1ccc2nc3ccc(N)cc3[n+](-c3ccccc3)c2c1	BAZ2B block 12.6µM, JMJD2A Tudor 44.7µM
